Neddyl block – inhibitors of cullin neddylation, primary screen, biochemical, TR-FRET, uHTS, NAE and Ubc12. NEDD8-conjugating enzyme Ubc12 (Homo sapiens) + NEDD8-activating enzyme E1 regulatory …. calls only at 25 µM. actives 0.58% (n = 360,000). AID 651699, 2012; in the data active = inhibition above about 36%
PKA-R1A activ – activators of PKA-R1A holoenzyme, primary screen, biochemical, fluorescence polarization, Cy5-IP20, bovine R1A, mouse PKAc; cAMP-dependent protein kinase type I-alpha regulatory subunit (Bos taurus) + …; PKA-R1A dissociation; scaled: DMSO 0%, 113 µM cGMP 100%; activation, % at 11.4 µM; actives 0.083% (n = 340,000); AID 504707, 2011;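 active = percent activation above the mean of all tested compounds plus 3 SD, cut at about 19% in these data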;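 note: higher means more PKAc released from R1A so a rise in polarization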
PolyA inhibitor – polyadenylation inhibitors in yeast reporter cells, primary screen, luminescence, S. cerevisiae; S. cerevisiae SKY197-pL101 polyadenylation reporter, beta-gal luminescence; efflux-impaired pdr1/pdr3 knockout yeast; score 100 = 6 SD above DMSO; activity score, % at 12 µM; actives 0.02% (n = 300,000); AID 1875, 2009;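 active = lowest replicate activity score at least 50, where 100 means six control SD above control mean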;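 note: yeast exposed to compound for 9 h at 30 °C; higher score means more reporter readthrough which indicates perturbed polyadenylation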
PKA-R2B act – activators of PKA-R2B holoenzyme, primary screen, biochemical, fluorescence polarization, Cy5-IP20, human. PKA-R2B holoenzyme dissociation; R2B truncated from residue 108, S112A mutant; 0% DMSO only, 100% 113 µM cGMP. actives 0.079% (n = 340,000). cAMP-dependent protein kinase catalytic subunit beta (Homo sapiens) + cAMP-dependent …. AID 504700, 2011. activation, % at 11.4 µM;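 active = activation above a cutoff set at the mean over all compounds plus 3 SD, cut at about 18% in these data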;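 note: higher means more holoenzyme dissociation and a rise in polarization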
Target sequence (P31323 whole entry, looked up, other chains not shown, the tested form may be a part): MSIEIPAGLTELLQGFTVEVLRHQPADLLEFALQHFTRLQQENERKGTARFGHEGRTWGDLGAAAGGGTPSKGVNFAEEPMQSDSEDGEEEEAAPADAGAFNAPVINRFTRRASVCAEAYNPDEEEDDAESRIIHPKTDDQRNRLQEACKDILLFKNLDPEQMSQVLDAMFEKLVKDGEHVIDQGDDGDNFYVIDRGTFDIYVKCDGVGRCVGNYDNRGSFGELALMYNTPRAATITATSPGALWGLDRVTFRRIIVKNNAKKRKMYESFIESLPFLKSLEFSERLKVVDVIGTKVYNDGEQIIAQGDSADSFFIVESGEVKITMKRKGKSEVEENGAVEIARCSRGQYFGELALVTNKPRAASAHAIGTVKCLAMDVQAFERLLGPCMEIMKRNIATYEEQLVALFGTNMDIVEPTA
R1A FP artifact – FP signal interference without PKA proteins, confirmation, artefact control for PKA-R1A activator project, biochemical, fluorescence polarization, triplicate. shares compounds with PKA-R1A activ. Cy5-IP20 peptide alone, fluorescence polarization artifact counterscreen. activation, % at 11.4 µM. actives 7% (n = 280). AID 504799, 2011;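 active = mean activation over triplicate runs exceeds the adjusted cutoff derived for the parent primary screen, cut at about 19% in these data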;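 note: no PKA protein present so any polarization rise reflects compound interference; 0% = tracer peptide mix alone and 100% = mix with added PKA catalytic subunit; higher means stronger polarization artifact and likely false positive in parent screen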
PKA-R1A act conf – activators of PKA-R1A holoenzyme, confirmation, biochemical, fluorescence polarization, Cy5-IP20, triplicate | shares compounds with PKA-R1A activ | PKA-R1A holoenzyme dissociation | activation, % at 11.4 µM | actives 9% (n = 280) | AID 504800, 2011;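 active = mean activation over replicate wells exceeds the adjusted hit threshold taken from the earlier primary screen, cut at about 20% in these data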;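 note: 0% = holoenzyme mix with DMSO only and 100% = cGMP-activated control wells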
* hit, by the source's call; i = inactive; · = no result shown. Shown are actives, neighbours in structure and some others; about 0.72% of the full set was active somewhere.

SMILES	Neddyl block	PKA-R1A activ	PolyA inhibitor	PKA-R2B act	R1A FP artifact	PKA-R1A act conf
CCCCN(C)CCCNC(=O)C1(O)c2ccccc2NC(=O)N1c1ccc(Cl)cc1 (stereo not given)	i	3	8	7	·	·
CCCCNC(=O)CCn1c(=O)c2ccccc2n(Cc2ccc(F)cc2)c1=O	i	22*	-9	11	0	-3
Cc1ccc(SCc2c(C(=O)N/N=C/c3ccc4c(c3)OCO4)nnn2-c2nonc2N)cc1	i	4	-24	-3	·	·
CC(C)n1cc(CN2CCCC(CNS(=O)(=O)c3cccc4cccnc34)C2)cn1 (stereo not given)	i	6	2	3	·	·
CCCC1=NN2C(=N)/C(=C\c3cc(C)n(Cc4ccccc4)c3C)C(=O)N=C2S1	i	3	-26	7	·	·
COc1cc(C(=O)NC2CCN(C)CC2)ccc1Nc1ncc2c(n1)N(Cc1ccccc1)CCC(=O)N2C	i	-6	·	7	·	·
CCOC(=O)c1cc(OC)c2cccc(CN3CCCC(C)(C(=O)NCCOC)C3)c2c1 (stereo not given)	i	·	·	·	·	·
O=c1[nH]cc(N=Cc2cc([N+](=O)[O-])ccc2O)c(=O)[nH]1	·	·	-45	·	·	·
COc1cccc(C2C(C(N)=O)=C(C)Nc3nc(-c4ccccc4Cl)nn32)c1 (stereo not given)	i	19*	7	-9	1	-3
COc1ccc(S(=O)(=O)N(C)C[C@@H]2Oc3c(NS(=O)(=O)c4cn(C)cn4)cccc3C(=O)N([C@@H](C)CO)C[C@@H]2C)cc1	i	-9	·	0	·	·
CC(OC(=O)c1ccccc1O)C(=O)Nc1ccc(Cl)cn1 (stereo not given)	i	19*	8	-7	0	-2
CC1CCCC(NC(=O)c2nn(C)c3c2CS(=O)(=O)c2ccccc2-3)C1C (stereo not given)	i	0	-18	6	·	·
C/C(CC(=O)Nc1ccccn1)=N\NC(=O)c1cnccn1	i	19*	4	7	3	0
CC[n+]1c(P(=O)([O-])c2ccccc2)[nH]c2ccccc21	i	21*	9	-5	6	4
Cc1nn2c(NCC(C)C)c3c(nc2c1-c1ccccc1)CCC3	i	20*	-14	6	2	0
COc1ccc(CCNC(=O)Cn2cnc3sc(C)c(-c4ccc(F)cc4)c3c2=O)cc1OC	i	19*	-8	-1	2	5
Cc1nc(COc2ccccc2Cl)sc1-c1ccnc(N)n1	i	4	-38	4	·	·
CCCCC(=O)Nc1ccc(NC(=O)C2CC2)cn1	i	20*	13	-1	5	5
COc1ccc([C@@H]2[C@@H]3C(=O)N(C(C)(C)C)C(=O)[C@@H]3[C@]3(CC(C)C)C(=O)N(c4cccc(F)c4)C(=O)N23)cc1	i	19*	1	-2	-3	-5
O=P(CCCCCCCCCP(=O)(c1ccccc1)c1ccccc1)(c1ccccc1)c1ccccc1	i	-5	2	-4	·	·
COc1ccccc1-c1csc(NC(=O)c2cc(-c3cccs3)nc3ccccc23)n1	·	23*	8	-8	-1	3
O=C(Nc1cccc(Cl)c1)Nc1nnc(-c2ccncc2)s1	i	22*	34	7	26*	26*
CCc1noc(C)c1C(=O)N(CC)CC(=O)Nc1cc(Cl)ccc1C	i	19*	·	1	3	3
COc1ccc(N2CCN(C(=O)COCC(=O)O)CC2)cc1	i	-3	10	7	·	·
Cc1cc(C)c(S(=O)(=O)Cc2ccccc2)c(=O)[nH]1	i	21*	4	-4	6	5
CC(C)Oc1ccc(S(=O)(=O)N2CCCCC2)cc1NC(=O)C1CCC1	i	-2	-22	1	·	·
